Assay results as given in PubChem BioAssay AID504329 (Southern Research Specialized Biocontainment Screening …, 2011).
Out of some 340,000 compounds screened, about 1,000 (0.29%) were called active. A selection follows. Results with a measured potency or affinity are listed apart. Values without a mark were called inactive. No stated cut-off is given here; in the data, inconclusive means inhibition above about 27% without an active follow-up result; inactive means below that.

Assay: NS1A inhibition, H1N1 influenza, cell based functional assay (AID 504329)
Details: percent inhibition, at 12.5 µM, hits give high values
Work on `CCc1nnc(NC(=O)c2cc(-c3ccncc3)nc3ccccc23)s1` yielded an inhibition of -12.1%. Compound `Cc1ccc(N(C(=O)c2csnn2)C(C(=O)NC(C)(C)C)c2cccnc2)cc1` (stereo not given) has an inhibition of -8.33%. `CC1CN(c2ccc([N+](=O)[O-])c(NCCOc3ccccc3)c2)CCN1` (stereo not given) gave an inhibition of 4.39%. For `CC1CN(c2ccc([N+](=O)[O-])c(NCCOc3ccc(Cl)cc3)c2)CC(C)N1` (stereo not given), the inhibition was 20.5%. `COCCN1C(=O)N[C@@H](CCc2ccccc2)[C@@H](C(=O)OC)[C@H]1C` gave an inhibition of -8.6%. In the case of `COc1ccccc1NC(=O)CSc1nnc(CNC(=O)c2cccs2)o1`, the inhibition is reported as -6.38%. In the case of `O=C(Cn1cnc(S(=O)(=O)N2CCCCC2)c1)Nc1ccc(OC(F)(F)F)cc1`, the inhibition is reported as 2.65%. Work on `O=S(=O)(Nc1ccc2c(c1)OCCO2)c1c(F)cccc1F` yielded an inhibition of -2%. In the case of `CNc1nc(Cl)nc(Nc2ccccc2)n1`, the inhibition is reported as 6.99%. With `NNc1nc(Nc2ccccc2)nc(Nc2ccccc2)n1` the inhibition was -2.5%. With `O=C(CCS(=O)CCC(=O)NCc1ccccc1)NCc1ccccc1` the inhibition was -7.22%. Compound `CCN1C(=O)/C(=C/C=C2/Sc3ccccc3N2CCO)SC1=S` has an inhibition of 8.17%. In the case of `CCN1C(=O)/C(=C/C=C2\C=CN(CC)c3ccccc32)SC1=S`, the inhibition is reported as 21%. Compound `CC(=O)c1ccc(N2CCN(C(=O)Cc3n[nH]c(=O)c4ccccc34)CC2)cc1` has an inhibition of 2.74%. Compound `COc1cccc(CN(C)C(=O)c2cccc(OCc3ccccc3)c2)c1` has an inhibition of 5.5%. For `Cc1cc(OC(C)C(=O)NCCN2CCOCC2)c2c(C)c(C)c(=O)oc2c1` (stereo not given), the inhibition was 2.99%. `CC(=O)/C(N=Nc1c(C)n(C)n(-c2ccccc2)c1=O)=C(\C)O` gave an inhibition of 1.66%. `CCOC(=O)/C(N=Nc1c(C)n(C)n(-c2ccccc2)c1=O)=C(/O)c1ccccc1` gave an inhibition of 3.43%. Work on `COC(=O)/C(N=Nc1c(C)n(C)n(-c2ccccc2)c1=O)=C(\C)O` yielded an inhibition of 8.11%. Compound `Cc1c(N=N/C(C(=O)Nc2ccccc2)=C(/O)c2ccccc2)c(=O)n(-c2ccccc2)n1C` has an inhibition of 12.5%. `CCOC(=O)CC(NC(=O)c1cc2cccc(OC)c2oc1=O)c1ccc(OC)cc1` (stereo not given) gave an inhibition of -20.4%. For `COc1ccc(-n2c(=O)c3ccccc3n(CC(=O)NC3CCCCC3)c2=O)cc1OC`, the inhibition was 10.9%. Work on `O=S(=O)(c1ccc(Cl)cc1)N1CCCC1c1cccnc1` (stereo not given) yielded an inhibition of -6.92%. `COc1ccc(CNC(=O)C(OC(=O)c2ccco2)c2ccccc2F)cc1` (stereo not given) showed an inhibition of 4.89%. With `COc1cc(C(=O)NCc2nnc(SCC(=O)N3CCCCCC3)o2)cc(OC)c1OC` the inhibition was 0.67%.
